Screens as filed in PubChem.
Compounds with a hit are over-represented: about 3.3% of the library has one in this group of screens.
KCC2 mod: modulators of human KCC2 chloride dependent transport; Q9H2X9; KCC2 cells, thallium flux FluoZin-2 fluorescence; B-score of Tl+ flux slope (higher = more flux/activation; lower = inhibition) at 10 µM; hit rate 2.2% among 190,000; AID 1456;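 active = thallium flux slope and its plate-corrected score both differing from the plate sample mean at a set confidence after two filtering rounds, in either direction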;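 also: slope of fluorescence scaled to starting intensity during 10 to 20 s after thallium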
H9c2 protect: protects H9c2 cardiomyocytes from peroxide injury; hit rate 0.63% among 360,000; H2O2 injury protection, ATPLite, 2 h; protection from H2O2 cell death, % at 20 µM;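 active = compounds giving at least 50% protection of heart cells from peroxide-induced death in the single-dose screen, raw or plate-pattern-corrected value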;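 also: 0% = DMSO wells with peroxide and 100% = DMSO wells without peroxide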
Calb FLC: C. albicans growth modulation with fluconazole. AID 1979. hit rate 0.57% among 300,000. growth inhibition, % (concentration not given with the values). C. albicans CaCi-2 (fluconazole-resistant clinical isolate) + fluconazole, Alamar Blue growth, 48 h;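 active = growth inhibition above about 58% in most replicates, limit read from the data, passing the limit was not always enough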;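 also: all wells also contain fluconazole at 8 µg/ml as a sub-toxic cotreatment; 0% = median of DMSO wells and 100% = median of geldanamycin control wells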
PHOSPHO1 inh: PHOSPHO1 (human) inhibition | Q8TCT1 | recombinant PHOSPHO1, absorbance phosphatase assay | inhibition, % at 13.3 µM | hit rate 1.1% among 290,000; in the data active = inhibition above about 60%
Target sequence (Q8TCT1 whole entry, looked up): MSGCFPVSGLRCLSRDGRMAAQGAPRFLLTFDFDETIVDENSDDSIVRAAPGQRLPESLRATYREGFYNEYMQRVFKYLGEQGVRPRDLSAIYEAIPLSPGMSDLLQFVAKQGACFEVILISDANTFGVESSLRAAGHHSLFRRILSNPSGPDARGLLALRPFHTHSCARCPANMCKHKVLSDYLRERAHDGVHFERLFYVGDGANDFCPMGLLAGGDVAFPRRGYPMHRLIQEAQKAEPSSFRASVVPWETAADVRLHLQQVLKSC
Efflux pump mplx: inhibitors of Candida antifungal efflux pumps expressed in yeast | S. cerevisiae Candida pump triplex, Nile Red efflux | inhibition, % at 10 µM | hit rate 0.44% among 330,000;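 active = plate passing quality check with inhibition over a set limit, or well fluorescence over plate mean plus 4 SD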;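 also: Nile Red retained in pooled yeast measured as flow cytometry median fluorescence; 0% = buffer negative control and 100% = Enniatin B positive control; higher means more Nile Red kept so more efflux inhibition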
Numbers without * were called inactive; ? = inconclusive; . = no result shown.

SMILES	KCC2 mod	H9c2 protect	Calb FLC	PHOSPHO1 inh	Efflux pump mplx
Cc1cccc(C2N=C(N)Nc3nc4ccccc4n32)c1 (configuration not stated)	0.17	6	-9	46	0
Cc1ccc(/C=C/C(=O)OCC(=O)NCCN2C(=O)CSC2=O)cc1	-0.28	-3	-14	24	0
Nc1nnc(SCC(=O)Nc2cc(S(=O)(=O)N3CCOCC3)ccc2N2CCCC2)s1	.	4	.	.	0
O=C(CSc1cccc2cccnc12)Nc1ccccc1F	.	-6	4	27	0
CS(=O)(=O)Cc1cccc(C(=O)NN(c2ccccc2)c2ccccc2)c1	.	0	0	28	0
COC(=O)c1cc2c(C)c(C)c3ccccn3c-2c1C(=O)OC	-0.049	62*	3	15	0
COc1ccc(-n2c(SCC(=O)/C(C#N)=C(\C)N)nc3ccccc3c2=O)cc1OC	-0.23	11	-7	-25	0
COC(=O)C1CC(c2ccccc2)N(c2ccccc2)O1 (configuration not stated)	.	3	.	.	.
COc1cc(NC(=O)c2ccc(F)cc2)c(OC)cc1Cl	0.55	3	8	-8	0
Cc1ccc(/C=N/Nc2cn[nH]c(=O)n2)o1	0.036	-10	-3	20	0
Clc1cccc(N/N=C/c2ccncc2)c1	-0.86	-8	93*	6	0
S=c1[nH]nc(-c2ccco2)n1/N=C/c1ccc(Cl)cc1Cl	16*	-9	29	41	0
COc1ccc(Nc2nc(CN3CCOCC3)nc3sc4c(c23)CCC(C)C4)cc1OC (configuration not stated)	-0.65	.	0	16	0
COc1ccccc1-c1nnc(SC(C(=O)c2c[nH]c3ccccc23)c2ccccc2)n1C (configuration not stated)	-2	-3	-15	-15	0
C=C1Cn2c(nnc2-c2ccc(Cl)cc2)S1	.	-1	3	70*	0
N#CC1=C(N)Oc2cc(O)ccc2C1c1cccs1 (configuration not stated)	-0.5	-13	-1	-18	0
CN1CCN(Cc2cc(COCc3ccccc3)c3cccnc3c2O)CC1	.	29	109*	43	0
COc1ccc2c(c1)[C@H]1[C@H](CO2)[C@H](c2ccccc2)[C@]2(C)C(=O)Nc3cc(Cl)ccc3C(=O)N12	.	-9	.	.	0
COCCN(C(=O)Cc1cccs1)C(C(=O)NCc1ccc(OC)cc1)c1ccc(OC)cc1 (configuration not stated)	0.0068	19	-19	-22	0
O=C(Cc1ccc(Cl)cc1)Nc1ccc(Br)cc1	0.73	-12	42*	-13	0
CCc1ccc(C(=O)NC(CC(C)C)C(=O)O)cc1 (configuration not stated)	4.7*	6	-3	36	0
CCCCn1c(-c2cc(Cl)ccc2OC)n[nH]c1=S	-0.64	-8	2	60*	1
S=C(N/N=C/c1ccccc1)N1CCOCC1	16*	5	-7	-5	0
CN(CC(=O)NC1CCN(Cc2ccccc2)CC1)S(=O)(=O)c1ccc(Br)s1	.	-2	3	-10	0
C=CCn1c(-c2ccc(OC)c(OC)c2)n[nH]c1=S	0.26	-6	5	-5	0
SMILES	KCC2 mod	H9c2 protect	Calb FLC	PHOSPHO1 inh	Efflux pump mplx
CCc1cc(C(=O)NNC(=S)Nc2cc(C)ccc2C)cs1	10*	-6	99*	9	0
O=C1COc2ccc(C(=O)CSc3nnc(-c4cccs4)n3Cc3ccccc3)cc2N1	.	8	1	74*	0
c1ccc(COc2ccc(Oc3nc(N4CCCCC4)nc(N4CCOCC4)n3)nn2)cc1	.	8	?	25	0
CCOc1ccccc1-n1nnnc1SCC(=O)Nc1cc(C)on1	.	4	39	62*	0
COc1ccc(C(=O)Nc2cccc(/C(C)=N/NC(=O)c3ccc([N+](=O)[O-])c(C)c3)c2)cc1OC	0.08	95*	-2	-2	0
CCN(C(=O)COC(=O)c1cc(-c2cccs2)nc2ccccc12)C1CCS(=O)(=O)C1 (configuration not stated)	0.052	14	8	63*	0
CCN(Cc1ccccc1)C(=O)CCc1nc(CN2CCN(C(=O)c3ccc([N+](=O)[O-])cc3)CC2)no1	.	1	-6	38	0
CCc1nnc(NC(=O)Cn2ccc(C(F)(F)F)n2)s1	1.6	-3	95*	-33	0
c1ccc(Cc2nn3c(COc4ccccc4)nnc3s2)cc1	-1.9	-1	-10	66*	0
Cc1ccc(NCc2n[nH]c(=S)n2-c2ccccc2)cc1	0.39	-3	0	-3	0
CCCCCCS(=O)[C@H]1CS(=O)(=O)C[C@@H]1S(=O)CCCCCC (some centres not stated)	0.63	-2	-4	96*	0
Cc1ccc(C(=O)ONc2ccc(N=O)cc2)cc1	.	-27	-10	-11	0
O=C(COc1ccc2c3c(c(=O)oc2c1)CCC3)NC(Cc1ccc(Cl)cc1)C(=O)O (configuration not stated)	.	2	4	8	0
COc1ccc(/C=N/NC(=O)c2ccc(-c3ccccc3)cc2)cc1O	-0.62	2	83*	28	0
N#CC1=C(N)Oc2c(ccc3cccnc23)C1c1ccccc1 (configuration not stated)	-0.76	58*	4	-5	0
CCC(C)(C)c1ccc(OCCCC[n+]2ccc(C)cc2)c(C(C)(C)CC)c1	-1.2	.	94*	-10	1
CN=C(c1ccco1)n1c(=S)nc(-c2ccco2)n(C)c1=S	.	0	10	89*	0
CC(C)C(NS(=O)(=O)c1cccc(C(F)(F)F)c1)C(=O)NCc1cccs1 (configuration not stated)	.	0	.	.	0
O=C(Nc1nnc(-c2ccccn2)o1)c1ccc(Br)cc1	3.3	28	98*	-14	0
COc1ccc(NC(=O)c2csc3c2CCCC3)cc1	.	-13	-22	11	0
Cn1c(=O)n(C)c2cc([N+](=O)[O-])c(N3CCN(C(=O)c4ccc(Cl)cc4)CC3)cc21	.	1	-10	8	0
O=C1CCN(N=Nc2cccc(Cl)c2)N1	0.62	.	-6	72*	0
O=C(CC(C(=O)c1ccccc1)c1ccccc1)c1ccccc1 (configuration not stated)	.	56*	.	.	.
Cc1ccc(/C=[N+](\[O-])c2ccc(N(C)C)cc2)c2nsnc12	.	-14	97*	11	.
CCOC(=O)c1csc(NC(=O)C2=COCCO2)n1	.	1	2	71*	0
Nc1ccc2nc(-c3cccs3)[nH]c2c1	0.18	66*	-18	-16	0
O=C(N/C(=C\c1ccccc1)C(=O)N1CCOCC1)c1ccccc1Br	.	-2	-16	18	0
O=S(=O)(c1ccccc1)c1nc(NC2CC2)sc1Cl	.	-11	1	12	0
COc1cc(-c2nn3c(Cc4ccccc4)nnc3s2)cc(OC)c1OC	-0.73	26	5	77*	0
COCCN1CCN(C(=O)C2CCC(=O)N(CCc3ccccc3)C2)CC1 (configuration not stated)	.	-4	1	6	1
